The record followed here is PubChem BioAssay (EPA / NIEHS).

Inconclusive results are not listed. Calls of active or inactive are those of the source. The calls were made as follows, unless noted: active = hit-call score of the fitted dose curve at least 0.9, where 1 is the maximum; inactive = score below 0.9.

Assay [1] can be described thus: ATG_TAL_CIS: Attagene CIS-FACTORIAL HepG2 Assay for human TAL Basal Promoter (AID 2282966).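 Also: background control endpoint measuring basal TAL promoter reporter mRNA not a specific factor.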 As to conditions: HepG2 Attagene cis-factorial TAL promoter reporter; actives raise or lower the signal. An outline of the steps: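 After 24 hours of chemical exposure, transfected HepG2 cells yielded RNA that was converted to 6-FAM-labelled, HpaI-digested reporter fragments for capillary electrophoresis. Values derive from bidirectional fitting against DMSO controls.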

Assay [2] is described as follows: ATG_TGFb_CIS: Attagene CIS-FACTORIAL HepG2 Assay for human Transforming Growth Factor (TGF) (AID 2282967). Particulars: HepG2 Attagene CIS TGFb reporter, mRNA transcription; actives raise or lower the signal. The method in brief:
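Cells were dosed for 24 hours, after which total RNA was reverse-transcribed and reporter sequences amplified, labeled and sized by capillary electrophoresis. Activity was fitted in both directions against DMSO.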

A short description of assay [3]: ATG_VDRE_CIS: Attagene CIS-FACTORIAL HepG2 Assay for human Vitamin D Receptor Element (VDRE) (AID 2282968). As to conditions: HepG2 VDRE cis-reporter transcription, actives raise or lower the signal. An outline of the steps: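 Transient MRTU transfection of HepG2, 24 h compound exposure. Readout: reporter transcripts via RT-PCR and capillary electrophoresis, fluorescence. Bidirectional fit vs DMSO.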

The target of assay [4] is X-box-binding protein 1 (Homo sapiens) (UniProt P17861). Put plainly: ATG_Xbp1_CIS: Attagene CIS-FACTORIAL HepG2 Assay for human X-box Binding Protein 1 (XBP1) (AID 2282972). As to conditions: HepG2 XBP1 cis-element reporter, Attagene multiplex; actives raise or lower the signal. An outline of the steps: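 Reporter transcripts were quantified by RT-PCR with fluorescent primer extension and capillary electrophoresis after 24 h chemical exposure. Cells: transiently transfected HepG2 carrying cis-regulated reporter constructs; data fitted bidirectionally relative to DMSO.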

The nature of assay [5]: ATG_M_19_TRANS: Attagene TRANS-FACTORIAL HepG2 Assay for M19 Transcription Factor (Internal Marker) (AID 2282974; active = hit-call score of the fitted dose curve at least 0.9, where 1 is the maximum). Particulars: HepG2 Attagene TRANS-FACTORIAL M19 internal marker reporter. The method in brief: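 Reporter mRNA induction was measured in transfected HepG2 cells 24 h after dosing. Endpoint fitted upward relative to DMSO and serves as a background control within the multiplexed TRANS panel.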

The nature of assay [6]: ATG_GAL4_TRANS: Attagene TRANS-FACTORIAL HepG2 Assay for GAL4 (Internal Marker) (AID 2282976; active = hit-call score of the fitted dose curve at least 0.9, where 1 is the maximum). As to conditions: HepG2 Attagene TRANS GAL4 internal marker reporter. The method in brief:
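First, HepG2 cells were transfected with reporter units under GAL4-UAS control. Next, they were treated with chemical for 24 h. Finally, RNA was reverse-transcribed, PCR-amplified, FAM-labelled and resolved by capillary electrophoresis, with induction scored against DMSO.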

Assay [7] has as its target Nuclear receptor subfamily 1 group I member 3 (Homo sapiens) (UniProt Q14994). The assay is described as follows: ATG_CAR_TRANS: Attagene TRANS-FACTORIAL HepG2 Assay for human Constitutive Androstane Receptor (CAR) (AID 2282969; active = hit-call score of the fitted dose curve at least 0.9, where 1 is the maximum;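 also: activators raise reporter mRNA above DMSO so AC50 marks induction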). As to conditions: HepG2 Attagene TRANS-FACTORIAL CAR reporter. The method in brief:
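Transiently transfected HepG2, multiplex TRANS reporters (CAR-Gal4 chimera driving GAL4-UAS reporter). 24 h dosing. Readout: reporter transcript by RT-PCR + capillary electrophoresis, fluorescence intensity; positive direction vs DMSO.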

For assay [8], the target named is Estrogen receptor (Homo sapiens) (UniProt P03372). The assay is described as follows: ATG_ERa_TRANS: Attagene TRANS-FACTORIAL HepG2 Assay for human Estrogen Receptor alpha (ERa) (AID 2282970; active = hit-call score of the fitted dose curve at least 0.9, where 1 is the maximum). As to conditions: HepG2 Attagene TRANS ERa GAL4 reporter, mRNA. The method in brief: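 Liver-derived HepG2 cells expressing chimeric nuclear receptor-Gal4 proteins from transient transfection were exposed for 24 hours. Gain of reporter mRNA signal versus DMSO, read by capillary electrophoresis of FAM-labelled PCR products, was recorded.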

The target in assay [9] is Estrogen-related receptor gamma (Homo sapiens) (UniProt P62508). Put plainly: ATG_ERRg_TRANS: Attagene TRANS-FACTORIAL HepG2 Assay for human Estrogen-Related Receptor gamma (ERRg) (AID 2282977; active = hit-call score of the fitted dose curve at least 0.9, where 1 is the maximum;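 also: hits increase reporter signal over DMSO so potencies reflect activators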). As to conditions: HepG2 Attagene TRANS reporter, ERRg transactivation. The method in brief: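 Readout: fluorescent reporter-mRNA fragments resolved by capillary electrophoresis after RT-PCR and HpaI cut. Cells: transiently transfected HepG2 carrying GAL4-UAS reporters driven by exogenous NR-Gal4 chimeras, dosed 24 h. Activity fitted upward relative to DMSO baseline.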
Sequence of Estrogen-related receptor gamma (Homo sapiens) (P62508 whole entry, looked up, the tested form may be a part): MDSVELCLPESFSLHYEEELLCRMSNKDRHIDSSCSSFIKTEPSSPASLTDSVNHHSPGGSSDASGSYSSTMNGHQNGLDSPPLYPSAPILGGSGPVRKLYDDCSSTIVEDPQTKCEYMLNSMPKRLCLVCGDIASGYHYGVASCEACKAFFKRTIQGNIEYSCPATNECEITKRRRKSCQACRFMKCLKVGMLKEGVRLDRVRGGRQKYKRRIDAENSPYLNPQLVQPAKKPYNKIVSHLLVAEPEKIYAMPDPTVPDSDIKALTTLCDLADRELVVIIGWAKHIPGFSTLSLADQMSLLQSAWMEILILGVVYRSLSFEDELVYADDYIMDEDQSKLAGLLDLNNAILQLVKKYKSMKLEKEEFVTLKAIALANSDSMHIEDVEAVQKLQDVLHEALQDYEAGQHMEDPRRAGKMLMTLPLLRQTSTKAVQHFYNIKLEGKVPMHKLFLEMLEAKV

Sequence of X-box-binding protein 1 (Homo sapiens) (P17861 whole entry, looked up): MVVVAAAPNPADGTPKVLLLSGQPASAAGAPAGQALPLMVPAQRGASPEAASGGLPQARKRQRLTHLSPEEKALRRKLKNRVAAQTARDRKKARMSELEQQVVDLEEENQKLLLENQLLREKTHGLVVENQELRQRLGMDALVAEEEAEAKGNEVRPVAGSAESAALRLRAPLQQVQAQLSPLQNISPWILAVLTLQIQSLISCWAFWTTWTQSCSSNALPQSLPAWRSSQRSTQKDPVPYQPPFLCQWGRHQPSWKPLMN
Sequence of Nuclear receptor subfamily 1 group I member 3 (Homo sapiens) (Q14994 whole entry, looked up, the tested form may be a part): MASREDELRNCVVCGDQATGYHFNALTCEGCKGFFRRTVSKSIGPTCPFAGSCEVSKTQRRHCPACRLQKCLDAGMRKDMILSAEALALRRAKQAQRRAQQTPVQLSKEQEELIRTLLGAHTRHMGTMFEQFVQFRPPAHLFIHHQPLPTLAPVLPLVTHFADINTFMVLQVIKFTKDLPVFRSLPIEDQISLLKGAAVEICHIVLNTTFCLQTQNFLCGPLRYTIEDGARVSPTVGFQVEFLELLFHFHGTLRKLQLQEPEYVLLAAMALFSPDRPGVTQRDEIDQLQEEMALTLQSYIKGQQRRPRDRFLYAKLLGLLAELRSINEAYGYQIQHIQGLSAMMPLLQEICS
Sequence of Estrogen receptor (Homo sapiens) (P03372 whole entry, looked up, the tested form may be a part): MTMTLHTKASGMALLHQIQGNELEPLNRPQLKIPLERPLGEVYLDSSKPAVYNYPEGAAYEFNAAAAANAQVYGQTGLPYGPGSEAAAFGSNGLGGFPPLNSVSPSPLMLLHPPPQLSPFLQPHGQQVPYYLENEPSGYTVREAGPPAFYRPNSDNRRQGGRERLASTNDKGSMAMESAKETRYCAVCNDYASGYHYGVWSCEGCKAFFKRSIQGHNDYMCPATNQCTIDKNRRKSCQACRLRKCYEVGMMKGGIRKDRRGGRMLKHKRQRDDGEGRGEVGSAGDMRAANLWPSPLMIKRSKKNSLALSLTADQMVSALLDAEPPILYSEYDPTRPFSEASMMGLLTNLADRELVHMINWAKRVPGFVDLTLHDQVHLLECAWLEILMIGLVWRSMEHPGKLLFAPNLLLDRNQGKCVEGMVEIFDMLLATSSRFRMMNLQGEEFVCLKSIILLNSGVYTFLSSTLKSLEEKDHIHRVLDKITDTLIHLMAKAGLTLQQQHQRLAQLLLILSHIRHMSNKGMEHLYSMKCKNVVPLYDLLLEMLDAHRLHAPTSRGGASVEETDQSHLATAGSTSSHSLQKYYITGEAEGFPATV

For the compound `Nc1ccc(S(=O)(=O)O)c(N)c1`, the call in assay [1], in assay [2], in assay [3] and in [4] was inactive.
`CSc1nnc(C(C)(C)C)c(=O)[nH]1`: the result in assay [1], in [2], in assay [3], in assay [4], in [5] and in assay [6] was inactive.
As to `CN(CCOc1ccc(CC2SC(=O)NC2=O)cc1)c1ccccn1` (configuration not stated), the compound was called inactive in [1], in [2], in assay [7], in assay [8], in assay [4] and in [5].
Turning to `CC(=O)[O][Al][O]C(C)=O`, the result in assay [1], in assay [2], in [3], in [4] and in [6] was inactive.
`O=c1oc(=O)c2cc3c(=O)oc(=O)c3cc12`: the outcome in [1], in assay [2], in assay [3], in assay [4], in assay [5] and in [6] was inactive. Moreover, the outcome in [9] was inactive.
Take `OC[C@H]1O[C@H](O[C@]2(CCl)O[C@H](CCl)[C@@H](O)[C@@H]2O)[C@H](O)[C@@H](O)[C@H]1Cl`: the result in assay [1], in assay [2], in assay [3], in [4], in assay [5] and in assay [6] was inactive.
In the case of `C/C=C(\C)C(=O)OCc1ccccc1`, the compound was called inactive in assay [1], in assay [2], in [3], in [4], in [6] and in [9].
As usually defined, the AC50 is the concentration at which the activity in the assay is half-maximal. As for `O=C(Oc1ccccc1)c1ccc(O)cc1`, the call in assay [1], in assay [2], in [4], in assay [5] and in [6] was inactive. Also, the AC50 in [3] is 159 µM (active).
With `C=CC[N+](C)(C)CC=C`, the result in assay [1], in assay [2], in assay [3], in assay [4] and in assay [6] was inactive.
As for `CCC(=O)/C=C/C1C(C)=CCCC1(C)C` (configuration not stated), the call in assay [1], in assay [2], in [3], in [4] and in assay [6] was inactive.
For `CCCc1c(OCCCOc2ccc(OCC(=O)O)cc2)ccc(C(C)=O)c1O`, the outcome in assay [1], in assay [4] and in assay [6] was inactive. Further, the figures for the AC50 in assay [2] and in assay [3] were 70.5 µM (active) and 27.5 µM (active), respectively.
Turning to `C=C[Si](OCC)(OCC)OCC`, the compound was classed as inactive in [1], in assay [2], in [3], in assay [4] and in assay [6].
Regarding `O=[N+]([O-])c1ccc(Nc2ccc(Nc3ccccc3)c(S(=O)(=O)O)c2)c([N+](=O)[O-])c1`, the call in assay [1], in assay [3], in [5] and in assay [6] was inactive. Moreover, the AC50 is 148 µM (active) in [2] and 172 µM (active) in [4].
Turning to `CC(=O)C(=O)O`, the compound was classed as inactive in assay [1], in [2], in assay [3], in assay [4] and in assay [6].
Consider `COc1cc(C=O)ccc1OC(=O)C(C)C`, for which the result in [1], in assay [2], in assay [3], in assay [4], in assay [5] and in assay [6] was inactive. For the same compound, the result in assay [9] was inactive.
Regarding `CC(C=O)Cc1ccc(C(C)C)cc1` (configuration not stated), the result in assay [1], in assay [2], in assay [3], in assay [4] and in assay [6] was inactive.
As for `CCCCCCCCCCCCCCCC(=O)OC[C@H](O)[C@H]1OC(=O)C(O)=C1O`, the results for the AC50 in assay [1], in assay [2] and in assay [3] were 100 µM (active), 3.14 µM (active) and 37.1 µM (active), respectively. Further, the result in [4], in assay [6] and in [9] was inactive.
For the compound `CCCCCCOC(=O)CCCCC`, the outcome in assay [1], in assay [2], in assay [3], in [4], in [5] and in [6] was inactive.
Consider `O=C1NC(=O)c2ccccc21`, for which the call in assay [1], in assay [2], in assay [3], in assay [4] and in [6] was inactive.
Consider `Sc1nc(S)nc(S)n1`, for which the compound was classed as inactive in assay [1], in assay [2], in assay [3], in [4] and in [6].
For `Cc1ccc(C(C)C)cc1O`, the outcome in assay [1], in assay [2], in [4] and in assay [6] was inactive. For the same compound, the AC50 in assay [3] was 26.9 µM (active).
Regarding `O=C1CCCCCCCCCCCCCCO1`, the compound was classed as inactive in [1], in assay [3], in assay [4], in [5] and in [6]. Moreover, the AC50 in assay [2] was 158 µM (active).
For the compound `Cc1ccc2ccccc2n1`, the call in assay [1], in [2], in [3], in assay [4], in [5] and in assay [6] was inactive.
Consider `CCN(CC)c1ccc2c(-c3ccccc3C(=O)O)c3ccc(=[N+](CC)CC)cc-3oc2c1`, for which the outcome in [1], in [2], in [5] and in [6] was inactive. The AC50 in [3] was 33.5 µM (active); in assay [4], 100 µM (active).
As for `CCCOCC(C)O` (configuration not stated), the compound was called inactive in assay [1], in assay [2], in assay [3], in [4], in assay [5] and in assay [6]. For the same compound, in [9], the call was inactive.
For the compound `S=C(S)NCCNC(=S)S`, the compound was called inactive in [1], in [2], in assay [3], in assay [4] and in assay [6].
As to `COc1cc(C(C)(C)C)c(O)c(C(C)(C)C)c1`, the call in assay [1], in assay [2], in [3], in assay [4], in [6] and in assay [9] was inactive.
Consider `CCCCCNCCCCC`, for which the compound was classed as inactive in [1], in [2], in assay [3], in assay [4] and in assay [6].
